Data: PubChem BioAssay (NCATS)
Records with an inconclusive call do not appear. Active and inactive are the calls of the source. Calls follow the shape of the dose curve; as a rule, active = well fitted curve in the direction sought with a large enough effect; inconclusive = small, poorly fitted or top-dose-only effect, or another doubt; inactive = no such curve, though single readings can be large; an effect the other way counts as inactive or inconclusive.

Legend:
[1] = S16 Schwann cell viability assay (CellTiter-Glo assay) (AID 624031);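 also: native untransfected S16 rat Schwann cells; cellular ATP luminescence as a viability measure; nearly all actives have a fitted effect of over 70% in size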
Method in brief: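 Parental S16 cells, 24 h compound, 37 °C. ATP-luminescence viability; DMSO = 0% activity, empty wells as reference; curves classified by fit quality and efficacy.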

[2] = S16 Schwann cell PMP22 intronic element firefly luciferase assay (AID 624032); also: nearly all actives have a fitted effect of over 30% in size
Method in brief: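 Luciferase reporter of PMP22 intronic-element expression in stably transfected S16 rat Schwann cells, read by ONE-Glo luminescence after 24 h compound exposure at 37 C. Activity scaled between DMSO (0%) and positive-control PTC124; concentration-effect curves quality-classified.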

3D7 = assay: qHTS profiling for inhibitors of Plasmodium falciparum proliferation (AID 504749); also: nearly all actives have a fitted effect of over 60% in size; also: potency is read from the fitted curve at half-maximal effect; conditions: P. falciparum in erythrocytes, SYBR Green DNA, 72 h; series mostly up to 28.7 µM
Method in brief: (§1)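 Infected RBCs, 0.3% parasitemia/2.5% Hct final; cpd 72 h, 37 C, 5% CO2; lysis buffer with saponin/triton/SYBR Green I, o/n RT dark; FI 485/535; norm. to artemisinin (0.29 uM) and DMSO.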

CP185 = assay: as above; conditions: P. falciparum in erythrocytes, SYBR Green DNA, 72 h; series mostly up to 28.7 µM
Method in brief: as §1

CP201 = assay: as above; conditions: P. falciparum in erythrocytes, SYBR Green DNA, 72 h; series mostly up to 28.7 µM
Method in brief: as §1

CP217 = assay: as above; conditions: P. falciparum in erythrocytes, SYBR Green DNA, 72 h; series mostly up to 28.7 µM
Method in brief: as §1

CP238 = assay: as above; conditions: P. falciparum in erythrocytes, SYBR Green DNA, 72 h; series mostly up to 28.7 µM
Method in brief: as §1

CP250 = assay: as above; conditions: P. falciparum in erythrocytes, SYBR Green DNA, 72 h; series mostly up to 12.8 µM
Method in brief: as §1

CP252 = assay: as above; conditions: P. falciparum in erythrocytes, SYBR Green DNA, 72 h; series mostly up to 12.8 µM
Method in brief: as §1

CP256 = assay: as above; conditions: P. falciparum in erythrocytes, SYBR Green DNA, 72 h; series mostly up to 28.7 µM
Method in brief: as §1

CP262 = assay: as above; conditions: P. falciparum in erythrocytes, SYBR Green DNA, 72 h; series mostly up to 28.7 µM
Method in brief: as §1

CP269 = assay: as above; conditions: P. falciparum in erythrocytes, SYBR Green DNA, 72 h; series mostly up to 28.7 µM
Method in brief: as §1

CP286 = assay: as above; conditions: P. falciparum in erythrocytes, SYBR Green DNA, 72 h; series mostly up to 28.7 µM
Method in brief: as §1

CP305 = assay: as above; conditions: P. falciparum in erythrocytes, SYBR Green DNA, 72 h; series mostly up to 28.7 µM
Method in brief: as §1

DIV30 = assay: as above; conditions: P. falciparum in erythrocytes, SYBR Green DNA, 72 h; series mostly up to 28.7 µM
Method in brief: as §1

ECU = assay: as above; conditions: P. falciparum in erythrocytes, SYBR Green DNA, 72 h; series mostly up to 28.7 µM
Method in brief: as §1

HB3 = assay: as above; conditions: P. falciparum in erythrocytes, SYBR Green DNA, 72 h; series mostly up to 28.7 µM
Method in brief: as §1

JCK = assay: as above; conditions: P. falciparum in erythrocytes, SYBR Green DNA, 72 h; series mostly up to 28.7 µM
Method in brief: as §1

N140 = assay: as above; conditions: P. falciparum in erythrocytes, SYBR Green DNA, 72 h; series mostly up to 28.7 µM
Method in brief: as §1

TAB109 = assay: as above; conditions: P. falciparum in erythrocytes, SYBR Green DNA, 72 h; series mostly up to 12.8 µM
Method in brief: as §1

Measured: Potency

CCNC[C@H](O)c1cccc(O)c1
inactive: all assays above

CC[C@@]1(c2ccc(N)cc2)CCC(=O)NC1=O
inactive: all assays above

C[C@@]12CCC(=O)C=C1C=C[C@H]1[C@H]3CC[C@](O)(CCC(=O)O)[C@]3(C)CC[C@@H]12
not listed: HB3
inactive: all other assays above

C[C@H]1CN(C2CCC(C#N)(c3ccc(F)cc3)CC2)CC[C@@]1(C(=O)O)c1ccccc1 (stereo partly drawn)
inactive: all assays above

CN(C)C(=O)Oc1cc(OC(=O)N(C)C)cc([C@@H](O)CNC(C)(C)C)c1
inactive: all assays above

COc1ccc2c(c1OC)CN1CCc3cc4c(cc3[C@H]1C2)OCO4
inactive: [1] | [2]
active: CP185 2.51 µM | CP238 3.55 µM | CP256 3.16 µM | CP262 1.61 µM | CP269 2.03 µM | CP305 2.28 µM | DIV30 2.56 µM | TAB109 2.24 µM

C[N+]1(C)[C@@H]2CC[C@H]1CC(OC(=O)[C@@H](CO)c1ccccc1)C2 (stereo partly drawn)
not listed: CP256
inactive: all other assays above

C[C@H](NC(C)(C)C)C(=O)c1cccc(Cl)c1
inactive: all assays above

CC[C@@H]1[C@@H]2C[C@H]3[C@H]4N(C)c5ccccc5[C@@]45C[C@@H]([C@@H]2[C@@H]5O)N3[C@H]1O
inactive: all assays above

CC(=O)O[C@H]1CC[C@@]2(C)C(=CC[C@@H]3[C@H]2CC[C@]2(C)C(=O)CC[C@H]32)C1
inactive: all assays above

CC(=O)OCC(=O)[C@@H]1CC[C@H]2[C@H]3CC[C@H]4C[C@@H](O)CC[C@]4(C)[C@@H]3C(=O)C[C@@]12C
inactive: all assays above

NCC[C@H](O)C(=O)N[C@H]1C[C@@H](N)[C@@H](O[C@H]2O[C@@H](CN)[C@@H](O)[C@@H](O)[C@@H]2N)[C@@H](O[C@H]2O[C@@H](CO)[C@@H](O)[C@@H]2O)[C@@H]1O
inactive: all assays above

CNC[C@H](O)c1ccc(O)cc1
inactive: all assays above
